Experimental findings from PubChem BioAssay (Tox21) are described below.

Assay [1] is described as follows: qHTS assay to identify small molecule agonists of the peroxisome proliferator-activated receptor delta (PPARd) signaling pathway - cell viability counter screen (AID 743211). Also: nearly all actives have a fitted effect of over 55% in size. Also: potency is read from the fitted curve at half-maximal effect. The essentials: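 Luminescent ATP viability assay (CellTiter-Glo, 30 min RT) in UAS-bla HEK293H cells carrying the PPAR delta reporter construct, 3000 cells/well, after a 17 h compound treatment at 37 C.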
On the technique in general: Quantitative high-throughput screening tests each substance at several concentrations.

Assay [2] has as its target Peroxisome proliferator-activated receptor delta (Homo sapiens) (UniProt Q03181). Nature of the assay: qHTS assay to identify small molecule agonists of the peroxisome proliferator-activated receptor delta (PPARd) signaling pathway (AID 743212; calls by dose curve). The essentials:
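HEK293H PPARd-bla cells; 5 h preincubation 37 C/5% CO2; compound (DMSO) 37 C; LiveBLAzer B/G FRET substrate 2 h RT; fluorescence intensity.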

Assay [3] is described as follows: qHTS assay to identify small molecule antagonists of the peroxisome proliferator-activated receptor delta (PPARd) signaling pathway - cell viability counter screen (AID 743213). Also: nearly all actives have a fitted effect of over 50% in size. Also: potency is read from the fitted curve at half-maximal effect. The essentials: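 Viability counter-screen, qHTS format: PPARd-bla HEK293H, L165041 300 nM final, 17 h compound exposure at 37 C, CellTiter-Glo luminescence after 30 min RT.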
Assay [4] addresses Peroxisome proliferator-activated receptor delta (Homo sapiens) (UniProt Q03181). Nature of the assay: qHTS assay to identify small molecule antagonists of the peroxisome proliferator-activated receptor delta (PPARd) signaling pathway (AID 743215; active = well fitted inhibition curve with a large enough effect in the signal ratio in the repeat runs, not every such curve was filed as active; the % refers to the signal ratio;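 also: cells stimulated with agonist L165041 at 300 nM final during compound exposure; series mostly up to about 62 µM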). The gist of the method:
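PPARd UAS-bla HEK293H cells were pre-incubated 5 h at 37 C, then given test compounds in DMSO plus agonist L165041 (300 nM final). After 17 h at 37 C, beta-lactamase FRET substrate was added; fluorescence read after 2 h at room temperature.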

Assay [5] is described as follows: qHTS assay to identify small molecule agonists of the farnesoid-X-receptor (FXR) signaling pathway - cell viability counter screen (AID 743218). Also: nearly all actives have a fitted effect of over 45% in size. Also: potency is read from the fitted curve at half-maximal effect. The gist of the method: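 FXR-UAS-bla HEK 293T cells, plated 5 h at 37 C, were exposed to compounds for 16 h at 37 C. CellTiter-Glo was then added to the same wells as the bla readout; luminescence read after 30 min at room temperature.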

Assay [6] is described as follows: qHTS assay to identify small molecule antagonists of the farnesoid-X-receptor (FXR) signaling pathway - cell viability counter screen (AID 743221; active = well fitted cell-killing curve with a large enough effect in the repeat runs, not every such curve was filed as active; also: nearly all actives have a fitted effect of over 50% in size; also: potency is read from the fitted curve at half-maximal effect). The essentials: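 In GeneBLAzer FXR-UAS-bla HEK 293T cells stimulated with 50 uM chenodeoxycholic acid (final), compounds acted for 16 h at 37 C. Viability was assessed afterwards by CellTiter-Glo luminescence.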
Assay [7] concerns the target Vitamin D3 receptor (Homo sapiens) (UniProt P11473). Nature of the assay: qHTS assay to identify small molecule agonists of the vitamin D receptor (VDR) signaling pathway (AID 743222; calls by dose curve). The essentials:
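VDR-bla cells were plated 4 h at 37C/5% CO2, then exposed to compounds in DMSO for 16 h. After LiveBLAzer B/G FRET substrate addition and 2 h at room temperature, beta-lactamase reporter fluorescence was read.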

The target in assay [8] is Bile acid receptor (Homo sapiens) (UniProt Q96RI1). Nature of the assay: qHTS assay to identify small molecule antagonists of the farnesoid-X-receptor (FXR) signaling pathway (AID 743217; active = well fitted inhibition curve with a large enough effect in the signal ratio in the repeat runs, not every such curve was filed as active; the % refers to the signal ratio). The gist of the method: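 FXR-UAS-bla HEK 293T cells pre-incubated 5 h at 37 °C, then exposed to compounds with chenodeoxycholic acid (50 uM final) for 16 h at 37 °C. Beta-lactamase reporter read by LiveBLAzer B/G FRET substrate fluorescence after 2 h at room temperature.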
Chain of Bile acid receptor (Homo sapiens) (Q96RI1 whole entry, looked up): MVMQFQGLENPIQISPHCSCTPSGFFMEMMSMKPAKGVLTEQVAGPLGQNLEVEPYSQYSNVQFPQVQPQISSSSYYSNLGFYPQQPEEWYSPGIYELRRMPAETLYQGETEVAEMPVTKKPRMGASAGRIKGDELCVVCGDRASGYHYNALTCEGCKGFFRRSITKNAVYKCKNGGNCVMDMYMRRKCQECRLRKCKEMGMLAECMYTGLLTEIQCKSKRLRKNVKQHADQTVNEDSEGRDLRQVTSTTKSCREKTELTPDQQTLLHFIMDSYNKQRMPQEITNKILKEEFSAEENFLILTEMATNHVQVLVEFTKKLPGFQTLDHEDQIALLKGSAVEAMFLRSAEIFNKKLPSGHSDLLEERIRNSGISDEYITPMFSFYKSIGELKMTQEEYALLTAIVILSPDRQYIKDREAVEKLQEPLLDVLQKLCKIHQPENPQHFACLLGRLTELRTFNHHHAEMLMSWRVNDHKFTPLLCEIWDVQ

Assay [9] has the same target. The experiment in a line: qHTS assay to identify small molecule agonists of the farnesoid-X-receptor (FXR) signaling pathway (AID 743220; active = well fitted activation curve with a large enough effect in the signal ratio in the repeat runs, not every such curve was filed as active; the % refers to the signal ratio). The gist of the method:
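Beta-lactamase reporter under UAS control in GeneBLAzer FXR HEK 293T cells (5000/well) measured with LiveBLAzer FRET substrate after 2 h at room temperature. Compound exposure lasted 16 h at 37C.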

Assay [10] has as its target Vitamin D3 receptor (Homo sapiens) (UniProt P11473). Nature of the assay: qHTS assay to identify small molecule antagonists of the vitamin D receptor (VDR) signaling pathway (AID 743223; active = well fitted inhibition curve with a large enough effect in the signal ratio in the repeat runs, not every such curve was filed as active; the % refers to the signal ratio). The gist of the method:
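Agonist 1alpha,25-dihydroxyvitamin D3 (3 nM in well) was added with each compound to VDR-bla cells preincubated 4 h. Cells stood 16 h at 37C, then FRET substrate 2 h at room temperature; fluorescence intensity recorded.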

Where “and” joins values, the source holds several entries; their conditions need not be identical. Equal entries are not always repeated. Results filed as inconclusive are left out. Some structures have more than one record in an assay (separate samples or runs), and their calls can disagree. Calls of active or inactive are those of the source. Unless noted, calls follow the shape of the dose curve; as a rule, active = well fitted curve in the direction sought with a large enough effect in the repeat runs; inconclusive = weak or mixed curves; inactive = no such curve, though single readings can be large; an effect the other way counts as inactive or inconclusive.

Chain of Peroxisome proliferator-activated receptor delta (Homo sapiens) (Q03181 whole entry, looked up): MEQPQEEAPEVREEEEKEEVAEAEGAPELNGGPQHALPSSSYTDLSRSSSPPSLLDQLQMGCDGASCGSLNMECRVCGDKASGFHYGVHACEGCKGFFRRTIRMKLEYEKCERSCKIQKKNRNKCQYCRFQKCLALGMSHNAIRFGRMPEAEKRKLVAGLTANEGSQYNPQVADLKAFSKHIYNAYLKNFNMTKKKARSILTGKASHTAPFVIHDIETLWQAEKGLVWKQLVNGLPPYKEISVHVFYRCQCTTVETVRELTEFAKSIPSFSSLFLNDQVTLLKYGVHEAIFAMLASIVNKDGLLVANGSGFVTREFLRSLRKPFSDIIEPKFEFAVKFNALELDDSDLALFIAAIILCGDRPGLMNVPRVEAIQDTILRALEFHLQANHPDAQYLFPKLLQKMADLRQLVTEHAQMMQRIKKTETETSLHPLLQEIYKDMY
Chain of Vitamin D3 receptor (Homo sapiens) (P11473 whole entry, looked up): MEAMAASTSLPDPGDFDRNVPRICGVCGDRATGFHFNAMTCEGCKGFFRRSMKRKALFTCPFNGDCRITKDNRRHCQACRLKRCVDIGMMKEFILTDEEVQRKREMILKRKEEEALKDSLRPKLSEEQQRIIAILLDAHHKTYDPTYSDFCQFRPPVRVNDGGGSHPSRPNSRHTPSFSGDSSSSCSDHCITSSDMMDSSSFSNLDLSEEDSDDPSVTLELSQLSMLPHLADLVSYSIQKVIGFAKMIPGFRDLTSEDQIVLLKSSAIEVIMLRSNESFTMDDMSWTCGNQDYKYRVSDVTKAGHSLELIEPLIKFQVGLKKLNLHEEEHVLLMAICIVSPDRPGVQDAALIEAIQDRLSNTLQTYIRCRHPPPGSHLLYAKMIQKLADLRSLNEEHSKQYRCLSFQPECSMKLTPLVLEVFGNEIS

With `CC(C)(C#N)N=NC(C)(C)C#N`, the Potency result in [1], in assay [2], in assay [3], in assay [4], in assay [5] and in assay [6] was “inactive” each time. The compound was classed as inactive in [7].
As to `CC(C)(c1ccccc1)c1ccc(O)cc1`, the Potency in [1] was 54.5 µM (active). For the same compound, the Potency result in [2], in assay [3], in assay [8], in assay [5], in assay [9] and in [6] was “inactive” throughout. For the same compound, the Potency entry in assay [10] was “inactive”. The compound was classed as inactive in [7].
Regarding `ClCc1ccccn1`, the Potency result in assay [1], in [2], in assay [3], in [4] and in assay [5] was “inactive” each time. Moreover, the compound was called inactive in assay [7].
For the compound `COP(=S)(OC)Oc1ccc(Sc2ccc(OP(=S)(OC)OC)cc2)cc1`, the Potency result in assay [1], in assay [2], in assay [3], in [4], in assay [5] and in [10] was “inactive” throughout. Further, the call in [7] was inactive.
On to `Nc1ccc([N+](=O)[O-])cc1N`, for which the Potency result in [1], in assay [2], in assay [3], in assay [4], in [5] and in assay [6] was “inactive” throughout. Besides, the Potency entry in assay [10] is “inactive”. Further, in assay [7], the result was inactive.
For `Cc1ccc([N+](=O)[O-])cc1`, the Potency result in assay [1], in assay [2], in [3], in [4], in assay [5] and in [6] was “inactive” in each case. Moreover, in assay [10], the Potency result was “inactive”. In addition, the compound was classed as inactive in [7].
Turning to `CNC(=O)CSP(=S)(OC)OC`, the Potency result in [1], in assay [2], in assay [3], in assay [4], in assay [5] and in [6] was “inactive” in each case. Also, the Potency entry in assay [10] is “inactive”. Also, the outcome in assay [7] was inactive.
Take `O=C1C(Cl)=C(Cl)C(=O)c2ccccc21`: the Potency in assay [1] is 19.6 µM (active) and 13.8 µM (active); in assay [3] it was 9.8 µM (active) and 6.17 µM (active); in assay [5], 49 µM (active); in assay [6], “inactive and 49 µM (active)”. In addition, in [2], the Potency result was “inactive”.
For `COP(=S)(OC)SCn1nnc2ccccc2c1=O`, the Potency entry in assay [1], in assay [2], in [3], in assay [5], in [6] and in assay [10] was “inactive” each time. For the same compound, in assay [7], the compound was called inactive.
For `CC(C)CON=O`, the Potency entry in assay [1], in assay [2], in [3], in [4] and in assay [5] was “inactive” in each case. Moreover, in assay [7], the outcome was inactive.
As for `Clc1cccc(C(Cl)(Cl)Cl)n1`, the Potency entry in [1], in assay [3], in assay [8], in assay [5] and in [9] was “inactive” in each case.
As to `OC(c1ccc(Cl)cc1)(c1cncnc1)c1ccccc1Cl` (stereo not drawn), the Potency entry in assay [1], in assay [2], in [3], in assay [4], in [5] and in assay [6] was “inactive” in each case. For the same compound, in assay [10], the Potency result was “inactive”. For the same compound, the outcome in assay [7] was inactive.
As to `Cn1c(-c2ccccc2)cc(-c2ccccc2)[n+]1C`, the Potency entry in assay [1], in assay [2], in [3], in assay [4], in [5] and in assay [6] was “inactive” throughout. Besides, the call in assay [7] was inactive.
Consider `CCNCC`, for which the Potency entry in assay [1], in assay [2], in assay [3], in assay [4], in assay [5] and in [6] was “inactive” in each case. Besides, the outcome in [7] was inactive.
As to `CCCCCCCCCCCCCl`, the Potency result in assay [1], in [2], in assay [3], in assay [4], in [5] and in [10] was “inactive” each time. Besides, the compound was called inactive in [7].
Consider `CNC(=S)S`, for which the Potency entry in assay [1], in assay [2], in assay [3], in assay [4] and in [5] was “inactive” throughout. Further, in [7], the outcome was inactive.
On to `CCCCOCCOC(C)=O`, for which the Potency result in assay [1], in assay [2], in assay [3], in assay [8], in assay [5] and in [9] was “inactive” in each case. In addition, the Potency result in assay [10] was “inactive”. The call in assay [7] was inactive.
For `CCOS(=O)(=O)OCC`, the Potency result in assay [1], in [2], in [3], in [4], in assay [5] and in assay [6] was “inactive” throughout. In addition, the result in [7] was inactive.
Turning to `C[C@]12CCC(=O)C=C1CC[C@@H]1[C@@H]2CC[C@@]2(C)[C@H]1CC[C@]2(C)O`, the Potency entry in assay [1], in [2], in assay [3], in assay [5] and in [6] was “inactive” in each case.
For `CCOP(=S)(OCC)SCSC(C)(C)C`, the Potency result in assay [1], in assay [2], in assay [3], in assay [4] and in assay [5] was “inactive” each time. Moreover, in [7], the outcome was inactive.
Regarding `N#Cc1nn(-c2c(Cl)cc(C(F)(F)F)cc2Cl)c(N)c1S(=O)C(F)(F)F` (stereo not drawn), the Potency in assay [1] was 22 µM (active) and inactive. Further, the Potency result in assay [2], in assay [5], in assay [9] and in assay [6] was “inactive” in each case. Moreover, the compound was classed as inactive in assay [7].
As to `ClCC(Cl)CCl`, the Potency result in assay [1], in assay [2], in assay [3], in assay [4], in assay [5] and in assay [6] was “inactive” each time. Moreover, in assay [10], the Potency result was “inactive”. Further, in assay [7], the call was inactive.
Consider `COC(=O)Nc1nc2ccccc2[nH]1`, for which the Potency entry in assay [1], in assay [2], in assay [3], in assay [4], in [5] and in assay [6] was “inactive” each time. The compound was classed as inactive in [7].
As to `c1ccc(C2CO2)cc1` (stereo not drawn), the Potency entry in assay [1], in assay [2], in [3], in assay [4], in assay [5] and in assay [10] was “inactive” throughout. The compound was classed as inactive in assay [7].
As to `Clc1cccc(Cl)c1`, the Potency entry in assay [1], in assay [2], in assay [3], in [4], in [5] and in [6] was “inactive” each time. Also, the call in [7] was inactive.
Take `COP(=O)(NC(C)=O)SC` (stereo not drawn): the Potency entry in assay [1], in assay [2], in [3], in assay [4], in [5] and in assay [10] was “inactive” in each case. Also, the compound was called inactive in assay [7].
Take `O=[N+]([O-])c1ccc(Nc2ccccc2)cc1`: in assay [1], the Potency entry was “inactive and 49 µM (active)”. Further, the Potency entry in assay [3] and in assay [6] was “inactive” in each case. For the same compound, the outcome in assay [7] was inactive.
Consider `Nc1ccc2ccccc2c1`, for which the Potency result in [1], in assay [3], in assay [5] and in [6] was “inactive” each time. For the same compound, in [7], the result was inactive.
